From the supplement of paper PMC6411743
± gives the standard deviation of the averaged measurements. The full data set covers some 6,200 targets. This sample favours those with the largest changes.

Compound: Nc1ncnc2c1ncn2[C@@H]1O[C@H](COP(=O)(O)OP(=O)(O)NP(=O)(O)O)[C@@H](O)[C@H]1O [adenylyl imidodiphosphate]
Experiment: NP40-soluble protein abundance relative to vehicle (solubility fold change) (ratio); higher = more soluble protein in presence of AMP-PNP
Outline: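 In three independent experiments, Jurkat crude lysate made by Dounce homogenisation was treated for 10 min at room temperature and then 3 min at 37 °C with eight concentrations ranging from 0.1 to 10 mM. It was then solubilised with 0.8% NP40 plus benzonase for 60 min at 4 °C and ultracentrifuged. The supernatant was TMT-labelled for LC-MS/MS, and each value is the fold change against the detergent-processed vehicle for the same replicate, using vsn-normalised intensities.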

UniProt Q86VR2, sequence (Q86VR2 whole entry): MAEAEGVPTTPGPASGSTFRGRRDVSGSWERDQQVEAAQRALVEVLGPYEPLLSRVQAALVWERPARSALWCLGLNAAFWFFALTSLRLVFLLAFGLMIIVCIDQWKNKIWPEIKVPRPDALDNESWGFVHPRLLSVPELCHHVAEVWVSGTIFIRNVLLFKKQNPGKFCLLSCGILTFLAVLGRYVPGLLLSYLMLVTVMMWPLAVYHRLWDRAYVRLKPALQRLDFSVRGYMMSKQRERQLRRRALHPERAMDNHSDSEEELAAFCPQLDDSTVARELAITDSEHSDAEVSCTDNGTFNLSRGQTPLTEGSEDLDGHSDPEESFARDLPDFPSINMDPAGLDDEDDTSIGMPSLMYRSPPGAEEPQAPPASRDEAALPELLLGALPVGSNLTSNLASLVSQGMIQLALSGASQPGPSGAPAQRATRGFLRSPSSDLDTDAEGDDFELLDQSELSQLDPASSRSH
UniProt Q5FWF5, sequence (Q5FWF5 whole entry): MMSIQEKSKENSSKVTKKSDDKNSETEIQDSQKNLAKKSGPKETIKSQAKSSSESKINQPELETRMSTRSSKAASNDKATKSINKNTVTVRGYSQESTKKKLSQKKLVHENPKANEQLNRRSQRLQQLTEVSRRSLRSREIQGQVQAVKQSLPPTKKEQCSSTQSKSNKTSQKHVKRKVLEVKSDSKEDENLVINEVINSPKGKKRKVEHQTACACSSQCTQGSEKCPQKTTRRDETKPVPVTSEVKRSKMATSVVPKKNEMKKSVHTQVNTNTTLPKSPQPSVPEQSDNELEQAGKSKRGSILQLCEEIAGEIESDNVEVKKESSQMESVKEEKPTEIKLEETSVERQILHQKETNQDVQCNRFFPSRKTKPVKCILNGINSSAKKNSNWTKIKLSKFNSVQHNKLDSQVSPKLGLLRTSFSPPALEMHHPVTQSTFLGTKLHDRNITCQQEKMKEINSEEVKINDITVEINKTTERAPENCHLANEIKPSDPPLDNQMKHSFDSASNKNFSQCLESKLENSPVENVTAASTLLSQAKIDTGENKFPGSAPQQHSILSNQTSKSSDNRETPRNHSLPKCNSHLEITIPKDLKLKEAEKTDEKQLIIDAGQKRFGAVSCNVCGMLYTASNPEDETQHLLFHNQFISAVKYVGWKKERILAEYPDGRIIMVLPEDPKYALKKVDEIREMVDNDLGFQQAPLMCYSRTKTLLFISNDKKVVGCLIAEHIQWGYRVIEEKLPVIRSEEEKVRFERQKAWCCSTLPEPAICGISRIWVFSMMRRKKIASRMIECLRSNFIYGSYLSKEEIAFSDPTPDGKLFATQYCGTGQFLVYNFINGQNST
UniProt Q8N4N3, sequence (Q8N4N3 whole entry): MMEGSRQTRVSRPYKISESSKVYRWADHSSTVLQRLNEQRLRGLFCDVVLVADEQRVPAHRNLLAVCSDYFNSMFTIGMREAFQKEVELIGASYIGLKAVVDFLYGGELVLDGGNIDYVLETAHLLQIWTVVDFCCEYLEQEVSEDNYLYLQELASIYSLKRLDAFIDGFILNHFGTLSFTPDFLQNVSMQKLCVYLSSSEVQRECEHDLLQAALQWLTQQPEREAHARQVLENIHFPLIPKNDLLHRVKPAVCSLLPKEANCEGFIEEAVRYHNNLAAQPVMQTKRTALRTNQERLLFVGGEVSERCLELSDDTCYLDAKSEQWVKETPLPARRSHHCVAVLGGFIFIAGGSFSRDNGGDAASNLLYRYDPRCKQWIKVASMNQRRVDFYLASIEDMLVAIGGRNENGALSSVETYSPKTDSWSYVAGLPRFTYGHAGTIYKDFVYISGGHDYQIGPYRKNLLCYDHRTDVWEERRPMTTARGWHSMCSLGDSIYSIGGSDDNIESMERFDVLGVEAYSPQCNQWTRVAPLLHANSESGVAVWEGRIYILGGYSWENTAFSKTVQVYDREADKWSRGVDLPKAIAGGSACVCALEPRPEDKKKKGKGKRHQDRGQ
UniProt Q9H5Z1, sequence (Q9H5Z1 whole entry, one chain of several): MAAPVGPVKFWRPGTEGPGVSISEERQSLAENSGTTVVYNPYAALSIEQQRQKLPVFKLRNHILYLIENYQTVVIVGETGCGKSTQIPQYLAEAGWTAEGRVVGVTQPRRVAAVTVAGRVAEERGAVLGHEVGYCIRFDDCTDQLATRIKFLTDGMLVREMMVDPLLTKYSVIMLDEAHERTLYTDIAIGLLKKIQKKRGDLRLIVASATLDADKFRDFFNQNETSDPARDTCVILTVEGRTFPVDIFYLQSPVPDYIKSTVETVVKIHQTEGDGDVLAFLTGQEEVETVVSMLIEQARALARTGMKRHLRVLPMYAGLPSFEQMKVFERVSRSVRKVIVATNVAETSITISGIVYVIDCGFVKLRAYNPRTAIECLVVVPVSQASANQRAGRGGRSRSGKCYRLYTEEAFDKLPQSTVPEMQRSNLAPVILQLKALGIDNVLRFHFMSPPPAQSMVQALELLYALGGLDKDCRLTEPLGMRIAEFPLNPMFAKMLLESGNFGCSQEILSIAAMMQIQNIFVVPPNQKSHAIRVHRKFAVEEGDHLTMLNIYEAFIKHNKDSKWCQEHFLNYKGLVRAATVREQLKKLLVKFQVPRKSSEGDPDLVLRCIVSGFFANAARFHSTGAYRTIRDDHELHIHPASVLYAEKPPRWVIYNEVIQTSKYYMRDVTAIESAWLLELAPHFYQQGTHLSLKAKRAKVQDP
UniProt Q14181, sequence (Q14181 whole entry): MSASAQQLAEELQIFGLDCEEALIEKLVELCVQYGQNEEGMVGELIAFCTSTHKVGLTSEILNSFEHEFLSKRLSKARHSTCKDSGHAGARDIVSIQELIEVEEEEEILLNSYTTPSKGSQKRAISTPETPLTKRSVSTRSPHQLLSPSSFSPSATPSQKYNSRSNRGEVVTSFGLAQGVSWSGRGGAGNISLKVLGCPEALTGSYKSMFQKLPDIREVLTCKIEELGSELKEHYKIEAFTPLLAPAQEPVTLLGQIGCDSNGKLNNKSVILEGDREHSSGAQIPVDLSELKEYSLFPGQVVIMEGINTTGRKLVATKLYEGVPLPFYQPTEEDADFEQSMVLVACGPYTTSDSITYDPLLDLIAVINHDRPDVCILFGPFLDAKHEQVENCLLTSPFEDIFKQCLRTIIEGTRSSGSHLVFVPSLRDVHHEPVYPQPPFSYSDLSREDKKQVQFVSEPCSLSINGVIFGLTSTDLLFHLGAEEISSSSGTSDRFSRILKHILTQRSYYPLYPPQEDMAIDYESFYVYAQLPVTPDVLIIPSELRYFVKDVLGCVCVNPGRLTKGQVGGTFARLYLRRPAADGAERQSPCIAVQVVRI
UniProt Q6IAA8, sequence (Q6IAA8 whole entry, one chain of several): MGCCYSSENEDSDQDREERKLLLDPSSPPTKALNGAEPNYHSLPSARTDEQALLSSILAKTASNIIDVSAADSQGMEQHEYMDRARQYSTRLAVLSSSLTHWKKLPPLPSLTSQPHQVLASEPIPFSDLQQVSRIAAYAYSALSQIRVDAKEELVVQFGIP
UniProt Q13769, sequence (Q13769 whole entry): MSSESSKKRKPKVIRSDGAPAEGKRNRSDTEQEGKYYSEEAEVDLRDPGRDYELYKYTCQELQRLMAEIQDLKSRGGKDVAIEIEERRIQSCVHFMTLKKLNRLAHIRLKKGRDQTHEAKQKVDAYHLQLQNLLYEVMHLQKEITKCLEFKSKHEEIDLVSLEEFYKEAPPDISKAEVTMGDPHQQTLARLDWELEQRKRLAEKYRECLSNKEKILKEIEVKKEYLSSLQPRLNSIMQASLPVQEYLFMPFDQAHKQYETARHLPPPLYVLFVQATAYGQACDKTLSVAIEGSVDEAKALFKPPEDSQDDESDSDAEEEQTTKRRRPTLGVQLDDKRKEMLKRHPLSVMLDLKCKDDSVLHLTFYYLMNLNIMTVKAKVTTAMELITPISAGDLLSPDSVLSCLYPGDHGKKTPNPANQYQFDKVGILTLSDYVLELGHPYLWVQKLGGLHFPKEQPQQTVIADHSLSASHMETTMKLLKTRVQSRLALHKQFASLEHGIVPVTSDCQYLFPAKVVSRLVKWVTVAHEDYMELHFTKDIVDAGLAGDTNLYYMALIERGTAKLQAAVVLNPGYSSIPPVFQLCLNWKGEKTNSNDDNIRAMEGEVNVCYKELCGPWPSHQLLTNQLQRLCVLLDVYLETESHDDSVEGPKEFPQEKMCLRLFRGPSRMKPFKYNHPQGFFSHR
UniProt Q8IY22, sequence (Q8IY22 whole entry): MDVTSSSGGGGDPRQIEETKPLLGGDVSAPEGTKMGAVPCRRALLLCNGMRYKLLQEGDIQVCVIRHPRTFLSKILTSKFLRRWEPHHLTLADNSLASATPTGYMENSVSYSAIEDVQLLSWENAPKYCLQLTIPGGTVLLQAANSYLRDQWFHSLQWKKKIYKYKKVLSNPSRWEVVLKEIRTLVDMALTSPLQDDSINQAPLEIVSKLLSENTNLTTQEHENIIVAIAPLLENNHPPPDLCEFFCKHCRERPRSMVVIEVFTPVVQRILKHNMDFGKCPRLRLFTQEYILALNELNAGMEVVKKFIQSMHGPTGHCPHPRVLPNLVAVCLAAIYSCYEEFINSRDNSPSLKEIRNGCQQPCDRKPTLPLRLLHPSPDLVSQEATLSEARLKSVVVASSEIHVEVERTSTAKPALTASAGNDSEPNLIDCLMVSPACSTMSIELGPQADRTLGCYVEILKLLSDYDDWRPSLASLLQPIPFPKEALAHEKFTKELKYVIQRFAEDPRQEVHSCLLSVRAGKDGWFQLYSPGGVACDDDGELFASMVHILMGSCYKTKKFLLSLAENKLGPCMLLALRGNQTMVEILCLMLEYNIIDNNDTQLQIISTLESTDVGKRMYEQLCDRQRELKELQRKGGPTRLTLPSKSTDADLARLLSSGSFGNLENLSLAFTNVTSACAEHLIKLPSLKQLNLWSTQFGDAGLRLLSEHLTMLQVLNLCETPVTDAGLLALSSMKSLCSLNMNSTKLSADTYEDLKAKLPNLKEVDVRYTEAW
UniProt Q5JTJ3, sequence (Q5JTJ3 whole entry, one chain of several): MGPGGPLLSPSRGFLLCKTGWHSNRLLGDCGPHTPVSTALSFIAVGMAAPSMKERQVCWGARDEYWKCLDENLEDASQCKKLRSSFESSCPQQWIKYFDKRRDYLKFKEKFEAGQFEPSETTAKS

Target	NP40-soluble protein abundance (concentration: 1mM)	NP40-soluble protein abundance (concentration: 2mM)	NP40-soluble protein abundance (concentration: 4mM)	NP40-soluble protein abundance (concentration: 6mM)	NP40-soluble protein abundance (concentration: 8mM)	NP40-soluble protein abundance (concentration: 10mM)
UniProt Q86VR2	0.989 ± 0.0052	0.966 ± 0.024	0.977 ± 0.025	0.976 ± 0.015	0.9994 ± 0.002	0.952 ± 0.01
CMIP (UniProt Q8IY22)	0.986 ± 0.047	0.964 ± 0.031	0.942 ± 0.029	0.958 ± 0.046	0.935 ± 0.022	0.923 ± 0.043
Q5THR1|Q9H5Z1|Q9H5Z1-2|F2Z2Z2 (UniProt Q9H5Z1)	1.02 ± 0.061	0.96808 ± 0.00094	1.01 ± 0.011	0.987 ± 0.024	0.991 ± 0.022	0.997 ± 0.023
UniProt Q92576|Q92576-2	1.046 ± 0.0099	1.09 ± 0.048	1.08 ± 0.008	1.08 ± 0.07	1.09 ± 0.04	1.11 ± 0.046
EIF3A (UniProt Q14152)	1.05 ± 0.029	1.08 ± 0.044	1.12 ± 0.087	1.19 ± 0.12	1.25 ± 0.12	1.38 ± 0.19
LEO1 (UniProt Q8WVC0)	1.025 ± 0.006	1.04 ± 0.062	1.01 ± 0.029	1.02 ± 0.03	0.997 ± 0.016	1.02 ± 0.024
TRAPPC5 (UniProt Q8IUR0)	0.946 ± 0.055	0.933 ± 0.043	0.959 ± 0.073	1.187 ± 0.002	1.18 ± 0.043	1.12 ± 0.13
POLA2 (UniProt Q14181)	0.994 ± 0.014	0.974 ± 0.028	1 ± 0.044	1.04 ± 0.03	1.02 ± 0.021	1.03 ± 0.025
UniProt Q15223	1.01 ± 0.026	1.028 ± 0.0082	1.011 ± 0.0089	1.01 ± 0.011	0.997 ± 0.023	1.01 ± 0.028
PLA2G15 (UniProt Q8NCC3)	0.991 ± 0.013	0.975 ± 0.013	1.02 ± 0.03	0.986 ± 0.029	0.9922 ± 0.0084	0.979 ± 0.021
UniProt Q6IAA8|F5GX19|F5H3Y3|F5H479|H0YFI1	1.02 ± 0.025	1.04 ± 0.028	1.04 ± 0.047	0.992 ± 0.051	0.975 ± 0.017	0.966 ± 0.035
THOC7 (UniProt Q6I9Y2)	1.29 ± 0.045	1.47 ± 0.2	1.57 ± 0.24	1.73 ± 0.39	1.85 ± 0.47	1.93 ± 0.64
UniProt Q15084|Q15084-2|Q15084-3|Q15084-4|Q15084-5	0.949 ± 0.019	0.989 ± 0.021	0.9386 ± 0.0066	0.951 ± 0.032	0.92 ± 0.022	0.94 ± 0.047
UniProt Q7Z2K8|Q7Z2K8-2	0.958 ± 0.012	0.913 ± 0.023	1.12 ± 0.049	1.1 ± 0.038	0.932 ± 0.057	0.932 ± 0.031
UniProt Q15006	0.984 ± 0.018	0.9532 ± 0.0062	0.975 ± 0.044	0.989 ± 0.049	1.02 ± 0.028	1.02 ± 0.013
PSME4 (UniProt Q14997)	0.9678 ± 0.0088	0.905 ± 0.072	0.968 ± 0.045	0.884 ± 0.075	0.925 ± 0.11	0.884 ± 0.11
EPM2AIP1 (UniProt Q7L775)	0.961 ± 0.015	0.94 ± 0.032	0.96 ± 0.025	0.947 ± 0.028	0.9617 ± 0.0055	0.958 ± 0.041
UniProt Q7Z3B4|Q7Z3B4-3	0.969 ± 0.054	0.9436 ± 0.0042	1 ± 0.064	1.07 ± 0.067	1.13 ± 0.078	1.09 ± 0.11
PRPF4B (UniProt Q13523)	1.02 ± 0.02	1.01 ± 0.048	1.1 ± 0.037	1.2 ± 0.032	1.26 ± 0.042	1.34 ± 0.067
THOC5 (UniProt Q13769)	1.36 ± 0.17	1.42 ± 0.23	1.65 ± 0.35	1.84 ± 0.54	2.03 ± 0.65	2.16 ± 0.88
UniProt Q8N4N3|Q8N4N3-2	1 ± 0.013	0.996 ± 0.019	0.981 ± 0.027	0.96 ± 0.019	0.981 ± 0.027	0.959 ± 0.017
TBRG4 (UniProt Q969Z0)	0.984 ± 0.03	0.953 ± 0.033	0.955 ± 0.012	0.959 ± 0.028	0.941 ± 0.022	0.935 ± 0.054
LRRC59 (UniProt Q96AG4)	1.11 ± 0.048	1.32 ± 0.3	1.13 ± 0.089	1.15 ± 0.028	1.12 ± 0.052	1.19 ± 0.13
UniProt Q5JTJ3|Q5JTJ3-2|Q5JTJ3-3|X6R5Z6	1.02 ± 0.015	1.04 ± 0.081	0.991 ± 0.038	0.97 ± 0.043	0.943 ± 0.016	0.966 ± 0.046
UniProt Q5FWF5	1.01 ± 0.012	1.012 ± 0.0086	1 ± 0.026	1.04 ± 0.035	1.029 ± 7.1e-05	1.06 ± 0.023
DTX3L (UniProt Q8TDB6)	1.03 ± 0.02	1.01 ± 0.024	1.04 ± 0.059	0.994 ± 0.03	0.996 ± 0.038	0.993 ± 0.022
UniProt Q5T011|Q5T011-5	0.882 ± 0.14	0.91 ± 0.071	0.912 ± 0.076	0.864 ± 0.16	0.809 ± 0.045	0.803 ± 0.056
